In PubChem BioAssay (Tox21):
“And” between values parts separate entries of the source, which are not always exact repeats. Equal entries are not always repeated. Records with an inconclusive call do not appear. A call without a number means that no potency is given here. Some compounds were tested as several samples or in several runs, with calls that do not always agree. The source made the active and inactive calls. Unless noted, the call rests on the fitted dose curve; in most records, active means well fitted curve in the direction sought with a large enough effect in the repeat runs; inconclusive means weak or mixed curves; inactive means no such curve, though single readings can be large; an effect the other way counts as inactive or inconclusive.

What was measured:
[1] = qHTS assay to identify small molecule agonists of H2AX (AID 1224845; active means well fitted activation curve with a large enough effect in the signal ratio in the repeat runs, not every such curve was filed as active; the % refers to the signal ratio)
Summary of the method: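 Wild-type CHO-K1 cells plated overnight, then exposed 3 hr at 37C to compounds at 15 concentrations (0.76% DMSO). Lysed, then HTRF anti-pH2AX(S139)-cryptate/anti-H2AX-d2 detection after 24 hr at room temperature; emissions 665 and 620 nm.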

[2] = qHTS assay to identify small molecule agonists of the hypoxia (HIF-1) signaling pathway (AID 1224846; active means well fitted activation curve with a large enough effect in the signal ratio in the repeat runs, not every such curve was filed as active; the % refers to the signal ratio)
Summary of the method: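 Measured by blue/green FRET after loading CCF4-AM: beta-lactamase expressed from a hypoxia response element in ME-180 cells. Test agents were delivered in DMSO and left 17 hrs; cells had been plated 5 hrs earlier in low-serum (0.5% dialyzed FBS) medium.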

[3] = qHTS assay to identify small molecule agonists of H2AX - cell viability counter screen (AID 1224847; calls by dose curve; further: nearly all actives have a fitted effect of over 30% in size; further: potency means the concentration at half of the fitted maximal effect)
Summary of the method: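 After overnight plating of 1000 CHO-K1 cells per well, a 15-concentration compound series was applied for 3 hr at 37C. Luminescence from CellTiter-Glo, read following 30 min at room temperature, reflected cell viability.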

[4] = A CellTox Green Cytotoxicity Assay to monitor cytotoxicity in HEK293 cells - 0 hour (AID 1224869); further: nearly all actives have a fitted effect of over 50% in size
Summary of the method: (§1)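 Each value comes from one timepoint of a single continuous run in which HEK293 cells with CellTox Green were exposed to compound for up to 40 h at 37 C, dye fluorescence rising with cell death.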

[5] = A CellTox Green Cytotoxicity Assay to monitor cytotoxicity in HEK293 cells - 40 hour (AID 1224871); further: nearly all actives have a fitted effect of over 45% in size; further: potency means the concentration at half of the fitted maximal effect
Summary of the method: as §1

[6] = A CellTox Green Cytotoxicity Assay to monitor cytotoxicity in HEK293 cells - 24 hour (AID 1224875); further: nearly all actives have a fitted effect of over 45% in size; further: potency means the concentration at half of the fitted maximal effect
Summary of the method: as §1

[7] = A CellTox Green Cytotoxicity Assay to monitor cytotoxicity in HepG2 cells - 16 hour (AID 1224876); further: nearly all actives have a fitted effect of over 45% in size; further: potency means the concentration at half of the fitted maximal effect
Summary of the method: (§2)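 Continuous culture of HepG2 cells with a membrane-impermeant DNA dye; rising fluorescence marks dead cells. Compound exposure lasted up to 40 h at 37 C, with reads every 8 h from 0 h.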

[8] = A CellTox Green Cytotoxicity Assay to monitor cytotoxicity in HepG2 cells - 40 hour (AID 1224879); further: nearly all actives have a fitted effect of over 40% in size; further: potency means the concentration at half of the fitted maximal effect
Summary of the method: as §2

[9] = A CellTox Green Cytotoxicity Assay to monitor cytotoxicity in HEK293 cells - 32 hour (AID 1224881); further: nearly all actives have a fitted effect of over 40% in size; further: potency means the concentration at half of the fitted maximal effect
Summary of the method: as §1

[10] = qHTS assay to identify small molecule antagonists of the estrogen related receptor (ERR) signaling pathway from Tox21 library (AID 1224848); further: nearly all actives have a fitted effect of over 50% in size; further: potency means the concentration at half of the fitted maximal effect
Summary of the method: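 Cells: ERR line, 2,000/well; 6 h preincubation 37 C/5% CO2. Cpd in DMSO via pin tool; 18 h, 37 C. ONE-Glo, 30 min RT, luminescence.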

[11] = qHTS RealTime-Glo MT Cell Viability Assay in HepG2 cells - 24 hour (AID 1224867); further: nearly all actives have a fitted effect of over 50% in size; further: potency means the concentration at half of the fitted maximal effect
Summary of the method: (§3)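 Cells + NanoLuc/prosubstrate dispensed (600 cells/well) → 5 h at 37 C/5% CO2 → compounds in DMSO transferred → 40 h incubation at 37 C, luminescence read at 0, 8, 16, 24, 32, 40 h.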

[12] = qHTS RealTime-Glo MT Cell Viability Assay in HEK293 cells - 32 hour (AID 1224868); further: nearly all actives have a fitted effect of over 50% in size; further: potency means the concentration at half of the fitted maximal effect
Summary of the method: (§4)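 Tox21 10K qHTS, HEK293, 600 cells/well, RealTime-Glo reagent co-dispensed with cells; 5 h preincubation, compound by pintool, 37 C, luminescence at 0–40 h.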

[13] = qHTS RealTime-Glo MT Cell Viability Assay in HepG2 cells - 40 hour (AID 1224870); further: nearly all actives have a fitted effect of over 50% in size; further: potency means the concentration at half of the fitted maximal effect
Summary of the method: (§5)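 HepG2 cells mixed with RealTime-Glo MT reagents (NanoLuc plus cell-permeant prosubstrate) were seeded at 600 cells/well, incubated 5 h at 37 C/5% CO2, then pinned with compounds in DMSO; nonlytic luminescence tracked viability during 40 h treatment.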

[14] = qHTS RealTime-Glo MT Cell Viability Assay in HEK293 cells - 16 hour (AID 1224872); further: nearly all actives have a fitted effect of over 50% in size; further: potency means the concentration at half of the fitted maximal effect
Summary of the method: as §4

[15] = qHTS RealTime-Glo MT Cell Viability Assay in HepG2 cells - 8 hour (AID 1224873); further: nearly all actives have a fitted effect of over 55% in size; further: potency means the concentration at half of the fitted maximal effect
Summary of the method: as §5

[16] = qHTS RealTime-Glo MT Cell Viability Assay in HEK293 cells - 40 hour (AID 1224874); conditions: RealTime-Glo luminescence; max response: stronger effect = lower value; further: nearly all actives have a fitted effect of over 50% in size; further: potency means the concentration at half of the fitted maximal effect
Summary of the method: (§6)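 qHTS format; HEK293 cells with NanoLuc/prosubstrate reagent, 37 C/5% CO2 for 5 h pre-dosing; compounds 23 nL in DMSO; luminescence at each time point reflects viable cells.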

[17] = qHTS RealTime-Glo MT Cell Viability Assay in HepG2 cells - 32 hour (AID 1224877); further: nearly all actives have a fitted effect of over 55% in size; further: potency means the concentration at half of the fitted maximal effect
Summary of the method: as §3

[18] = A CellTox Green Cytotoxicity Assay to monitor cytotoxicity in HepG2 cells - 24 hour (AID 1224878); further: nearly all actives have a fitted effect of over 45% in size; further: potency means the concentration at half of the fitted maximal effect
Summary of the method: as §2

[19] = qHTS RealTime-Glo MT Cell Viability Assay in HEK293 cells - 0 hour (AID 1224880)
Summary of the method: as §6

[20] = qHTS assay to identify small molecule agonists of the estrogen related receptor (ERR) signaling pathway from Tox21 library (AID 1224849; calls by dose curve; further: nearly all actives have a fitted effect of over 15% in size); conditions: ERR reporter cell line, ONE-Glo luciferase, 18 h; at 42.5 µM (top of the series)
Summary of the method: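 We plated ERR reporter cells, waited 6 h, added compounds in DMSO by pin tool and incubated them 18 h at 37 C. ONE-Glo was then added and luminescence read after 30 min.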

With `CCC(C)(C)C(=O)O[C@H]1C[C@@H](C)C=C2C=C[C@H](C)[C@H](CC[C@@H]3C[C@@H](O)CC(=O)O3)[C@H]21` the Potency [1] was “inactive”, the Potency [2] was “inactive” and the Potency [3] was “inactive”. The Potency [4] was “inactive”, the Potency [5] was “inactive” and the Potency [6] was “inactive”. For the same compound, the Potency [7] was “inactive and 21.3 µM (active)”, the Potency [8] was 24.5 µM (active) and 9.52 µM (active) and the Potency [9] was “inactive”.
With `Cc1ccc(-c2cc(C(F)(F)F)nn2-c2ccc(S(N)(=O)=O)cc2)cc1` the Potency [1] was “inactive”, the Potency [3] was 100 µM (active) and 113 µM (active) and the Potency [10] was 27.2 µM (active) and 61.1 µM (active). The Potency [11] was 48.8 µM (active) and 49 µM (active), the Potency [12] was 38.7 µM (active) and 30.9 µM (active) and the Potency [4] was “inactive”. The Potency [13] was 49 µM (active) and inactive, the Potency [5] was 54.7 µM (active) and 54.9 µM (active) and inactive and the Potency [14] was 38.7 µM (active) and 27.5 µM (active) and inactive. The Potency [15] was 48.8 µM (active) and 49 µM (active) and inactive, the Potency [16] was 21.8 µM (active) and 30.9 µM (active) and the Potency [6] was “inactive”. The Potency [7] was 48.8 µM (active) and 43.6 µM (active), the Potency [17] was 49 µM (active) and inactive and the Potency [18] was 19.4 µM (active) and 49 µM (active). For the same compound, the Potency [19] was “inactive” and the Potency [9] was 49 µM (active) and inactive.
With `Cc1cc(C(C)(C)C)c(O)c(C(C)(C)C)c1` the Potency [1] was “inactive”, the Potency [2] was “inactive” and the Potency [11] was “inactive”. For the same compound, the Potency [12] was “inactive”, the Potency [4] was “inactive” and the Potency [13] was “inactive”. The Potency [5] was 49.1 µM (active), the Potency [14] was “inactive” and the Potency [15] was “inactive”. The max response [16] was -21.9% (inactive) and 0.957% (inactive) and 2.01% (inactive), the Potency [6] was 49.1 µM (active) and the Potency [7] was “inactive”. The Potency [17] was “inactive”, the Potency [18] was “inactive” and the Potency [19] was “inactive”. For the same compound, the Potency [9] was 49.1 µM (active).
In the case of `NC(N)=NC(=O)Cc1c(Cl)cccc1Cl`, the Potency [1] is reported as “inactive”, the Potency [3] is reported as “inactive” and the Potency [10] is reported as “inactive”. For the same compound, the Potency [11] was “inactive”, the Potency [12] was “inactive” and the Potency [4] was “inactive”. For the same compound, the Potency [13] was “inactive”, the Potency [5] was “inactive” and the Potency [14] was “inactive”. For the same compound, the Potency [15] was “inactive”, the max response [16] was -13.5% (inactive) and the Potency [6] was “inactive”. The Potency [7] was “inactive”, the Potency [17] was “inactive” and the Potency [18] was “inactive”. The Potency [8] was “inactive”, the Potency [19] was “inactive” and the Potency [9] was “inactive”.
In the case of `Clc1ccc2c(c1)C(N1CCNCC1)=Nc1ccccc1O2`, the Potency [1] is reported as “inactive”, the Potency [3] is reported as “inactive” and the Potency [11] is reported as 54.9 µM (active). The Potency [12] was 43.6 µM (active) and 26.8 µM (active), the Potency [4] was “inactive” and the Potency [13] was 54.9 µM (active). For the same compound, the Potency [5] was 26.8 µM (active), the Potency [15] was “inactive” and the Potency [16] was 43.6 µM (active) and 23.9 µM (active). The Potency [7] was 54.9 µM (active), the Potency [18] was 54.9 µM (active) and 26.8 µM (active) and the Potency [19] was “inactive”.
In the case of `N[C@@H]1CONC1=O`, the Potency [1] is reported as “inactive”, the Potency [3] is reported as “inactive” and the Potency [10] is reported as “inactive”. The activity change, positive = activation [20] was 7.16% (inactive), the Potency [11] was “inactive” and the Potency [4] was “inactive”. The Potency [13] was “inactive”, the Potency [5] was “inactive” and the Potency [14] was “inactive”. The Potency [15] was “inactive”, the Potency [6] was “inactive” and the Potency [17] was “inactive”. For the same compound, the Potency [19] was “inactive” and the Potency [9] was “inactive”.
